Compound activity from PubChem BioAssay.
BAZ2B block: qHTS Assay for Inhibitors of BAZ2B | Bromodomain adjacent to zinc finger domain protein 2B (Homo sapiens), Q9UIF8 | AlphaScreen BAZ2B-H3K14Ac peptide displacement | Potency, µM (doses to about 114 µM), most hits filed as inhibitors | 4.4% of 360,000 active | AID 504333, 2011; note: nearly all actives have a fitted effect of over 60% in size
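AlphaScreen displacement: compounds (up to 110uM) incubated 30 min at room temperature with a preformed 50 nM BAZ2B/50 nM biotinylated H3K14Ac peptide complex in PBS pH 7.4 with Tween-20. Donor and acceptor beads at 10 ug/mL final added, 20 min light-protected before reading.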
12-LOX inh: Primary qHTS assay for inhibitors of human arachidonate 12S-lipoxygenase (ALOX12): Round 2; Polyunsaturated fatty acid lipoxygenase ALOX12 (Homo sapiens), P18054; 1.1% of 580,000 active; purified 12hLO, xylenol orange hydroperoxide absorbance; Potency, µM (series often up to 108 µM), most hits filed as inhibitors; AID 1671190, 2021
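Purified human 12hLO (150 nM final) in 25 mM Hepes, 0.01% Triton X-100, pH 7.0 was preincubated 15 min at room temperature with compound. Then 40 uM arachidonic acid was added, 30 min. Hydroperoxide was read by Fe-XO absorbance ratio 573/405 nm.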
JMJD2A Tudor inh: qHTS Assay for Inhibitors of JMJD2A-Tudor Domain; Lysine-specific demethylase 4A (Homo sapiens), O75164; 4.4% of 390,000 active; Potency, µM (highest dose often 114 µM), actives largely listed as inhibitors; AID 504339, 2011; AlphaScreen JMJD2A-Tudor / H3K4me3 peptide binding; note: nearly all actives have a fitted effect of over 50% in size
G9a block: qHTS Assay for Inhibitors of Histone Lysine Methyltransferase G9a; G9a H3K9 monomethylation, AlphaScreen, 2 h; Histone-lysine N-methyltransferase EHMT2 (Homo sapiens), Q96KQ7; 8.8% of 350,000 active; Potency, µM (top dose mostly 102 µM), hits mostly inhibitors; note: nearly all actives have a fitted effect of over 75% in size
Target sequence (Q96KQ7 913-1193 limits assumed): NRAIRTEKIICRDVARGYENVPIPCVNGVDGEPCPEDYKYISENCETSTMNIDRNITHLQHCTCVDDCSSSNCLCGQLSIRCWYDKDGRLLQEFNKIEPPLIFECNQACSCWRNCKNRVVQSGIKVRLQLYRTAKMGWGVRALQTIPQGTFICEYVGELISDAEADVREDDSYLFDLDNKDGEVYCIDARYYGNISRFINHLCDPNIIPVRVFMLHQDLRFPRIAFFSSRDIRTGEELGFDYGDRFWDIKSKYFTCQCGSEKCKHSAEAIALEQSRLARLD
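Step 1: enzyme (final 20 nM) with compound, 15 min RT. Step 2: substrate peptide 500 nM and SAM 20 uM, 2 h RT. Step 3: anti-H3K9me1 antibody and AlphaScreen beads, 10 min, then plate read.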
PLK1 PBD block: qHTS for Inhibitors of PLK1-PDB (polo-like kinase 1 - polo-box domain): Primary Screen; AID 720504, 2013; Serine/threonine-protein kinase PLK1 (Homo sapiens), P53350; Potency, µM, hits mostly inhibitors; Plk1 PBD binding of FITC phosphopeptide, fluorescence polarization; 2.8% of 360,000 active; note: series mostly up to about 57 µM; nearly all actives have a fitted effect of over 65% in size
HP1b chromo inh: HTS for Inhibitors of HP1-beta Chromodomain Interactions with Methylated Histone Tails. Chromobox protein homolog 1 (Homo sapiens), P83916. AlphaScreen HP1-beta / biotin-H3K9me3 peptide binding. Potency, µM (highest dose often 114 µM), hits mostly inhibitors. 0.56% of 390,000 active; note: nearly all actives have a fitted effect of over 70% in size
Target sequence (P83916 whole entry, looked up): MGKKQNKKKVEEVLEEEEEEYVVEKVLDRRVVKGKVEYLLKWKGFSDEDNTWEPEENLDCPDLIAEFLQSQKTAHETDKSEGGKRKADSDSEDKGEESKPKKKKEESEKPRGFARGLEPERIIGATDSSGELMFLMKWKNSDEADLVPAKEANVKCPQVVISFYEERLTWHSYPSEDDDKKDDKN
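Compound inhibition of the preformed complex between 50 nM HP1-beta and 50 nM biotinylated H3K9me3 peptide was read by AlphaScreen. Buffer was PBS pH 7.4 with 0.01% Tween-20. Incubations ran 30 min at room temperature, with 10 ug/mL donor/acceptor beads.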
Of the large screens only hits and unclear results are named; the others gave an inactive call. An excerpt weighted towards active compounds, which were near 9% of everything screened. Calls come from the whole dose curve; as a rule, active = well fitted curve in the direction sought with a large enough effect; inconclusive = small, poorly fitted or top-dose-only effect, or another doubt; inactive = no such curve, though single readings can be large; an effect the other way counts as inactive or inconclusive.

COc1cccc(C(C[N+](=O)[O-])c2c(C)[nH]n(-c3ccccc3)c2=O)c1 (configuration not stated)	BAZ2B block inconclusive, G9a block 10µM, PLK1 PBD block 30µM
COc1ccc(-c2csc(NC(=O)CC(NC(C)=O)c3ccccc3)n2)cc1OC (configuration not stated)	BAZ2B block 79µM, G9a block 25µM
COc1ccccc1NC(=O)CN1CCN(CC(=O)Nc2ccc(F)cc2)CC1	G9a block inconclusive
c1ccc(-c2cnc(-c3ccccn3)nn2)cc1	JMJD2A Tudor inh 14µM (no result: BAZ2B block, G9a block)
O=NN(Cc1cccnc1)C(=O)NC1CCCCC1	12-LOX inh inconclusive, PLK1 PBD block 26.7µM (no result: BAZ2B block, JMJD2A Tudor inh, G9a block, HP1b chromo inh)
c1ccc(COc2cccc(CN3CCc4ccccc4C3)c2)cc1	12-LOX inh inconclusive, JMJD2A Tudor inh 56.2µM (no result: G9a block)
Cc1ccc(S(=O)(=O)N(Cc2n[nH]c(=S)n2-c2ccccc2)c2ccccc2)cc1	BAZ2B block inconclusive, 12-LOX inh inconclusive (no result: G9a block)
CCOc1ccc(C(C)NC(=S)NCc2ccc(Cl)cc2)cc1 (configuration not stated)	12-LOX inh 40µM
COc1ccc(C(=O)N/C(=C/c2cccnc2)C(=O)Nc2cccc(C(C)=O)c2)cc1OC	JMJD2A Tudor inh 56µM, PLK1 PBD block 30µM
CC(=O)Nc1ccc(-c2csc(NCc3ccco3)n2)cc1	12-LOX inh inconclusive, JMJD2A Tudor inh inconclusive, G9a block 10µM, PLK1 PBD block inconclusive
COc1ccc(-c2onc(C)c2C)cc1S(=O)(=O)NCCc1ccco1	BAZ2B block 50.1µM, JMJD2A Tudor inh inconclusive, G9a block inconclusive
CC1CCc2[nH]c3ccc(C(=O)Nc4ccc(F)cc4)cc3c2C1 (configuration not stated)	none (no result: BAZ2B block, JMJD2A Tudor inh, G9a block, PLK1 PBD block, HP1b chromo inh)
O[C@@H]1COC(Nc2ccc(N=Nc3ccccc3)cc2)C[C@@H]1O (some centres not stated)	BAZ2B block inconclusive, JMJD2A Tudor inh inconclusive, G9a block 45µM, HP1b chromo inh inconclusive
CCOC(=O)C(C#N)C(c1cccnc1)c1c(C)[nH][nH]c1=O (configuration not stated)	G9a block inconclusive, PLK1 PBD block inconclusive
CN(Cc1ccccc1F)C(=O)CN1C(=O)NC2(CCc3ccccc32)C1=O (configuration not stated)	G9a block inconclusive
O=C(NCCO)c1nc2ccccc2s1	none
Cc1cc(NC(=O)CSc2c[nH]c3ccccc23)no1	none
OCc1cccc(-c2ccc3ncc(Nc4ccc(OCCN5CCCC5)cc4)n3n2)c1	none (no result: BAZ2B block, JMJD2A Tudor inh, G9a block, PLK1 PBD block, HP1b chromo inh)
CCCCN(C=O)c1c(CC)nc2ccc(C(=O)N3CCN(C(=O)c4ccco4)CC3)cn12	none (no result: BAZ2B block, JMJD2A Tudor inh, G9a block, HP1b chromo inh)
CC1CCN(c2ccc(NC(=O)C3CCCN3S(=O)(=O)c3ccc(F)cc3)cc2)CC1 (configuration not stated)	BAZ2B block 45µM, JMJD2A Tudor inh 40µM, G9a block 10µM, HP1b chromo inh inconclusive
CCCn1cc(S(=O)(=O)c2ccccc2)c(=O)c2cc(CC)ccc21	none
COc1ccc(C2/C(=C(/O)c3ccc(C)cc3)C(=O)C(=O)N2c2ccccn2)cc1OC (configuration not stated)	BAZ2B block inconclusive, G9a block inconclusive
CN(C)c1ccc(C(=O)OCc2ccccc2)cc1	none
Cc1[nH]c(=O)[nH]c(=O)c1/C=N/NC(=O)[C@@H](N)CC(C)C	BAZ2B block 50µM, JMJD2A Tudor inh inconclusive, G9a block inconclusive
CCOc1ccccc1C=C1SC(=S)N(CC)C1=O	JMJD2A Tudor inh inconclusive (no result: BAZ2B block, G9a block)
COc1cc(/C=N/OCC(=O)NC2CCCCC2C)ccc1OCc1ccc(Cl)cc1 (configuration not stated)	none
CC(=O)Nc1ccc(Nc2ccccc2)cc1	none (no result: G9a block)
Cc1ccc(Nc2nc(NCC3CC3)nc3ccsc23)c(C)c1	12-LOX inh 40µM (no result: BAZ2B block, JMJD2A Tudor inh, G9a block, HP1b chromo inh)
Cc1cnc(CNc2cc(-c3cccc(C#N)c3)ncn2)cn1	12-LOX inh inconclusive (no result: BAZ2B block, JMJD2A Tudor inh, PLK1 PBD block, HP1b chromo inh)
CCc1ccc(CNC(=O)c2ccc3c(Cl)c4c(nc3c2)CCCC4)cc1	none (no result: PLK1 PBD block)
CCNc1ccc(Br)cc(C(=O)/C=C/c2c(Cl)cccc2Cl)c1=O	BAZ2B block 25µM, JMJD2A Tudor inh 89µM, G9a block 4µM, PLK1 PBD block inconclusive, HP1b chromo inh inconclusive (no result: 12-LOX inh)
CCN(c1ccccc1)S(=O)(=O)c1cc2c(cc1C)N(C)CCO2	BAZ2B block inconclusive, JMJD2A Tudor inh inconclusive, G9a block 79µM
CCN1/C(=C/c2ccc3ccccc3[n+]2CCCS(=O)(=O)[O-])C=Cc2cc(C)ccc21	BAZ2B block 45µM, 12-LOX inh 45µM, G9a block 10µM
Cc1ccc2nc(N(CCN(C)C)C(=O)c3ccc4c(c3)OCCO4)sc2c1	BAZ2B block inconclusive, 12-LOX inh inconclusive, JMJD2A Tudor inh inconclusive, G9a block 45µM
CCOC(=O)C1=C(O)/C(=C/c2cc(OC)c(O)c(OC)c2)SC1=Nc1ccc(OC)cc1	G9a block 8.9µM
COCCC(=O)N1CCCC(C(=O)c2ccc(Oc3ccccc3)cc2)C1 (configuration not stated)	none
COC(=O)C[C@@H]1C=C[C@@H](NC(=O)C2CCC2)[C@@H](CO)O1	none (no result: BAZ2B block, JMJD2A Tudor inh, G9a block, HP1b chromo inh)
CCCCCCN1C(=O)C(O)=C(C(C)=O)C1c1ccccc1[N+](=O)[O-] (configuration not stated)	BAZ2B block inconclusive, G9a block 50µM
O=C(NC(=S)Nc1cccc(O)c1)C12CC3CC(CC(C3)C1)C2	12-LOX inh 22µM (no result: BAZ2B block, JMJD2A Tudor inh, G9a block, HP1b chromo inh)
CCCCC(CC(O)COCCC)C(=O)NN (configuration not stated)	none
Cc1ccc(Cl)cc1NC(=O)CN1CCN(S(=O)(=O)c2cccs2)CC1	none (no result: BAZ2B block, JMJD2A Tudor inh, G9a block, PLK1 PBD block, HP1b chromo inh)
Cc1ccc(C(=O)c2cc3c(cc2[N+](=O)[O-])OCCO3)cc1	BAZ2B block 56µM, JMJD2A Tudor inh inconclusive, G9a block inconclusive
COc1ccc(NC(=O)CCCCn2c(=O)[nH]c3ccccc3c2=O)cc1	none
COc1ccc(Cl)cc1NC(=O)C(C)Sc1nncn1C (configuration not stated)	none
CCC1(C)NC(c2ccc3c(c2)OCO3)=CC(c2ccccc2O)N1 (configuration not stated)	none (no result: BAZ2B block, 12-LOX inh, G9a block, PLK1 PBD block)
COc1ccc(-c2csc(N3CCN(C(=O)c4ccccc4)CC3)n2)cc1	BAZ2B block inconclusive, JMJD2A Tudor inh inconclusive, G9a block 28µM
